Our source for the outcome and AC50 values is PubChem BioAssay (EPA / NIEHS).

The source made the active and inactive calls. The calls were made as follows: active = hit-call score of the fitted dose curve at least 0.9, where 1 is the maximum; inactive = score below 0.9.

Assay [1] can be described thus: APR_HepG2_CellCycleArrest_24hr: Apredica 24-hour HepG2 Assay for Cell Cycle Arrest (AID 2282905).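 Also: cell cycle arrest scored as ratio of 2N to 4N nuclear DNA content.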 The settings on record: imaging, actives raise or lower the signal. An outline of the steps: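 Readout: Hoechst 33342 nuclear DNA content by high-content fluorescent imaging, six images/well, 20x. Human HepG2 liver cells, 24 hr compound exposure, 0.39–200 uM, final DMSO 0.5% v/v. Gain or loss fitted relative to DMSO baseline.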

Assay [2] is described as follows: APR_HepG2_NuclearSize_24hr: Apredica 24-hour HepG2 Assay for Nuclear Size (AID 2282907). Conditions: high-content imaging, actives raise or lower the signal. An outline of the steps: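 Read-out: nuclear diameter from Hoechst 33342 (2 ug/mL) imaging of fixed HepG2 cells, 20x, six fields/well. Compounds ran at 0.39–200 uM for 24 hr, 0.5% DMSO final. Gain or loss was fitted bidirectionally relative to the DMSO baseline.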

The nature of assay [3]: APR_HepG2_CellLoss_24hr: Apredica 24-hour HepG2 Assay for Cell Loss (AID 2282908).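 As to AC50: fit in both directions so a hit may be cell loss or gain.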 Conditions: high-content imaging. An outline of the steps: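 Read-out: Hoechst 33342-stained nuclei counted by automated fluorescence imaging after formaldehyde fixation and Triton permeabilization. Ten concentrations, 0.39 to 200 uM, duplicate wells, 0.5% DMSO final. Gain or loss of signal fitted relative to DMSO baseline.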

The nature of assay [4]: APR_HepG2_MicrotubuleCSK_24hr: Apredica 24-hour HepG2 Assay for Microtubule CSK Stabilty (AID 2282909). Conditions: HepG2 microtubule cytoskeleton imaging, actives raise or lower the signal. An outline of the steps: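 Read-out: alpha-tubulin immunofluorescence intensity by automated high-content imaging of fixed HepG2 cells after 24 h compound treatment. Ten concentrations, 0.39 to 200 uM, in duplicate; DMSO 0.5% v/v. Taxol positive control; DMSO-normalized bidirectional curve fitting.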

Assay [5] in a line: APR_HepG2_MitoticArrest_24hr: Apredica 24-hour HepG2 Assay for Mitotic Arrest (AID 2282910). Conditions: high-content imaging, actives raise or lower the signal. An outline of the steps: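 HepG2, 24 hr dosing, 0.39–200 uM, 0.5% DMSO final. Formaldehyde-fixed, Triton-permeabilised, anti-phospho-histone H3 plus Hoechst. ArrayScan imaging at 20x; bidirectional fit vs DMSO baseline.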

A short description of assay [6]: APR_HepG2_MitoMembPot_24hr: Apredica 24-hour HepG2 Assay for Mitochondrial Membrane Potential (AID 2282911). The settings on record: imaging, actives raise or lower the signal. An outline of the steps:
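Mitochondrial dye uptake (MitoTracker Red CMXRos, 250 nM, 30 min pre-fixation) in HepG2 after 24 hr compound exposure, 0.39–200 uM; ArrayScan images at 20x, activity fitted in both directions relative to DMSO.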

Assay [7] can be described thus: APR_HepG2_MitoMass_24hr: Apredica 24-hour HepG2 Assay for Mitochondrial Mass (AID 2282912). Conditions: high-content imaging, actives raise or lower the signal. An outline of the steps: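 HepG2, 24 hr dosing, 10 concentrations 0.39–200 uM in duplicate, DMSO 0.5% final. MitoTracker Red CMXRos 250 nM, 30 min pre-fix; 3.7% formaldehyde fix. Imaging-based fluorescence intensity; gain/loss fit vs DMSO baseline.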

The nature of assay [8]: APR_HepG2_p53Act_24hr: Apredica 24-hour HepG2 Assay for p53 Activation (AID 2282913).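 Also: p53 protein immunofluorescence averaged per cell in HepG2 with Hoechst nuclei.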 Conditions: high-content imaging, actives raise or lower the signal. An outline of the steps: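 Following 24 hr dosing of HepG2 at 0.39–200 uM, the cells undergo formaldehyde fixation, Triton permeabilization and multiplexed antibody labeling that includes p53 (Cy5). Signal from the imaging is referenced to DMSO solvent controls.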

Assay [9] in a line: APR_HepG2_CellCycleArrest_72hr: Apredica 72-hour HepG2 Assay for Cell Cycle Arrest (AID 2282914). Conditions: high-content imaging, actives raise or lower the signal. An outline of the steps:
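Using multiplexed high-content imaging, HepG2 nuclei stained with Hoechst 33342 (2 ug/mL) were analysed for DNA content after fixation and permeabilization. Treatment lasted 72 hr across 0.39–200 uM in duplicate with final DMSO 0.5% v/v; DMSO served as negative control.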

Assay [10] is described as follows: APR_HepG2_CellLoss_72hr: Apredica 72-hour HepG2 Assay for Cell Loss (AID 2282915). Conditions: high-content imaging. An outline of the steps:
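HepG2 cells exposed 72 h to compound at 0.39–200 uM (10 concentrations, duplicate) in 0.5% DMSO. Fixed with 3.7% formaldehyde and Hoechst 33342-stained. Imaged at 20x; nuclear count gives cell number, fitted bidirectionally versus DMSO.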

The nature of assay [11]: APR_HepG2_P-H2AX_72hr: Apredica 72-hour HepG2 Assay for H2AX Phosphorylation (AID 2282916).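 Also: phospho-histone H2A.x immunostain intensity per cell marking DNA damage.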 The settings on record: imaging, actives raise or lower the signal. An outline of the steps: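 Readout: phospho-H2A.x immunofluorescence (FITC secondary) plus Hoechst nuclear stain, high-content imaging at 20x, six fields/well. HepG2, 72 hr compound exposure, 0.39–200 uM, final DMSO 0.5% v/v. Gain or loss fitted relative to DMSO baseline.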

Assay [12] can be described thus: APR_HepG2_MitoMembPot_72hr: Apredica 72-hour HepG2 Assay for Mitochondrial Membrane Potential (AID 2282917). Conditions: imaging, actives raise or lower the signal. An outline of the steps:
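HepG2 cells dosed 72 hr with compound at 0.39–200 uM in duplicate, 0.5% v/v DMSO final. Mitochondria stained with 250 nM MitoTracker Red CMXRos for 30 min before formaldehyde fixation, imaged by high-content fluorescence; bidirectional fit versus DMSO.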

Assay [13] in a line: APR_HepG2_MitoticArrest_72hr: Apredica 72-hour HepG2 Assay for Mitotic Arrest (AID 2282918). The settings on record: high-content imaging, actives raise or lower the signal. An outline of the steps: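 Using high-content imaging of fixed HepG2 cells, phospho-histone H3 signal was measured following a 72 hr incubation with ten-point compound dilutions up to 200 uM. DMSO served as the negative control and baseline for bidirectional curve fitting.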

The nature of assay [14]: APR_HepG2_MicrotubuleCSK_72hr: Apredica 72-hour HepG2 Assay for Microtubule CSK Stabilty (AID 2282919). The settings on record: HepG2 microtubule cytoskeleton, high-content imaging, actives raise or lower the signal. An outline of the steps:
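HepG2, 72 hr cmpd exposure, 0.39–200 uM (10 pts, duplicate), 0.5% DMSO. 3.7% formaldehyde fix, 0.5% Triton perm, anti-alpha-tubulin/Cy5 plus Hoechst. HCS fluorescence intensity; bidirectional fit vs DMSO baseline; taxol as positive control.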

Assay [15] in a line: APR_HepG2_P-H2AX_24hr: Apredica 24-hour HepG2 Assay for H2AX Phosphorylation (AID 2282920). Conditions: high-content imaging, actives raise or lower the signal. An outline of the steps: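 Human HepG2 liver cells, treated 24 hr with test chemicals (0.39–200 uM, final DMSO 0.5% v/v), are fixed and co-stained for phospho-H2A.x and c-Jun with Hoechst. Imaged intensity is fitted in both directions against DMSO controls.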

The nature of assay [16]: APR_HepG2_StressKinase_72hr: Apredica 72-hour HepG2 Assay for Stress Kinase (AID 2282921). The settings on record: HepG2 stress kinase (phospho-c-Jun) imaging, actives raise or lower the signal. An outline of the steps: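 Phospho-c-Jun immunofluorescence measured by high-content imaging at 20x, six fields per well; bidirectional curve fitting against DMSO as baseline. Dosing: 0.39–200 uM, 72 h, 0.5% DMSO final.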

The nature of assay [17]: APR_HepG2_StressKinase_24hr: Apredica 24-hour HepG2 Assay for Stress Kinase (AID 2282922). Conditions: HepG2 stress kinase (phospho-c-Jun) imaging, actives raise or lower the signal. An outline of the steps:
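Read-out: phospho-c-Jun immunofluorescence (Cy3 secondary) quantified by high-content imaging at 20x, nuclei defined by Hoechst 33342. Human HepG2 liver cells dosed 24 hr, 0.39–200 uM, DMSO 0.5% v/v; gain or loss of signal fitted relative to DMSO.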

A short description of assay [18]: APR_HepG2_p53Act_72hr: Apredica 72-hour HepG2 Assay for p53 Activation (AID 2282923).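 Also: average cellular p53 protein immunofluorescence intensity in HepG2 cells.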 The settings on record: high-content imaging, actives raise or lower the signal. An outline of the steps:
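Readout: p53 immunofluorescence quantified by automated high-content imaging at 20x, six fields per well, nuclei located via Hoechst. Dosing ran 72 hr over ten concentrations from 0.39 to 200 uM; bidirectional curve fitting against DMSO baseline.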

Assay [19] in a line: APR_HepG2_MitoMass_72hr: Apredica 72-hour HepG2 Assay for Mitochondrial Mass (AID 2282924).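 Also: MitoTracker Red CMXRos stain intensity per cell imaged as mitochondrial mass.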 Conditions: high-content imaging, actives raise or lower the signal. An outline of the steps:
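Read-out: MitoTracker Red fluorescence intensity from automated imaging (20x, six fields per well) in human HepG2 liver cells. Dosing ran 72 hr, 0.39–200 uM, 0.5% DMSO; bidirectional curve fitting versus DMSO baseline.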

The nature of assay [20]: APR_HepG2_NuclearSize_72hr: Apredica 72-hour HepG2 Assay for Nuclear Size (AID 2282925). The settings on record: high-content imaging, actives raise or lower the signal. An outline of the steps: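 Read-out: nuclear diameter from Hoechst 33342 images (ArrayScan, 20x, six fields/well), via cell-cycle image analysis. HepG2 were dosed 0.39–200 uM for 72 hr in 0.5% DMSO. Bidirectional fit relative to DMSO.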

For orientation: AC50 means the concentration at which the activity in the assay is half-maximal.

Turning to `CC(C)(O)c1ccc(CNC(=O)c2cccnc2Oc2ccc3nonc3c2)cc1`, the molecule was classed as inactive in assay [1], in assay [2], in assay [3], in assay [4], in [5] and in assay [6]. For the same molecule, the call in assay [7], in [8], in assay [9], in assay [10], in assay [11] and in assay [12] was inactive. The molecule was called inactive in assay [13], in assay [14], in assay [15], in assay [16], in assay [17] and in [18]. The molecule was called inactive in [19] and in assay [20].

Take `CCCCCCCC[Si](OCC)(OCC)OCC`: the call in assay [1], in [2], in [4], in assay [5], in [7] and in [8] was inactive. In addition, the result in assay [12], in [14], in assay [15], in assay [17] and in assay [20] was inactive. Moreover, the concentration at half-maximal activity (AC50) in assay [3] is 118 µM (active); in assay [6], 29.8 µM (active); in assay [9], 0.03 µM (active); in assay [10], 34 µM (active); in assay [11], 19.8 µM (active); in [13] it was 115 µM (active). In addition, the AC50 in assay [16] is 100 µM (active); in assay [18] it was 19.8 µM (active); in assay [19] it was 41.2 µM (active).

On to `c1ccc(C[n+]2cccc3ccccc32)cc1`, for which the AC50 in assay [1] was 178 µM (active); in assay [3] it was 115 µM (active); in assay [4] it was 100 µM (active); in [6], 32.8 µM (active); in [7], 167 µM (active); in assay [9] it was 36.8 µM (active). For the same molecule, the half-maximal activity concentration (AC50) is 54.8 µM (active) in assay [10]; 20.6 µM (active) in assay [11]; 109 µM (active) in assay [13]; 87 µM (active) in assay [14]; 106 µM (active) in [15]; 25.6 µM (active) in assay [16]. Moreover, the AC50 in assay [20] is 68.9 µM (active). Moreover, the call in assay [2], in assay [5], in assay [8], in [12], in assay [17] and in [18] was inactive. The result in [19] was inactive.

Consider `Clc1cc(Cl)c2c(c1)N=C1CCCCCN1C2`, for which the molecule was called inactive in [1], in assay [2], in assay [3], in assay [4], in assay [5] and in [7]. For the same molecule, the call in assay [8], in assay [9], in assay [10], in assay [11], in [12] and in [13] was inactive. Moreover, the call in assay [14], in [15], in assay [16], in assay [17], in assay [18] and in assay [19] was inactive. Further, the call in assay [20] was inactive. The half-maximal activity concentration (AC50) in [6] is 0.0248 µM (active).

Regarding `c1ccc2ccccc2c1`, the molecule was classed as inactive in [1], in [2], in assay [3], in assay [4], in [5] and in assay [6]. The molecule was classed as inactive in assay [7], in [8], in assay [11], in assay [14], in assay [15] and in [16]. Also, the result in [17] and in assay [20] was inactive. In addition, the AC50 was 0.0357 µM (active) in assay [9]; 0.0736 µM (active) in [10]; 0.0415 µM (active) in assay [13]; 0.0391 µM (active) in assay [18]; 0.0598 µM (active) in [19].

Regarding `CCOC(=O)O[C@H](C)OC(=O)c1ccc2c(c1)cc(C(=O)NC1CCN(C(C)C)CC1)n2Cc1cc(-c2ccc(Cl)s2)on1`, the half-maximal activity concentration (AC50) in assay [1] was 94.5 µM (active); in assay [3], 9.26 µM (active); in assay [4], 25 µM (active); in assay [5], 10.1 µM (active); in assay [6], 44.4 µM (active); in [7], 167 µM (active). Moreover, the AC50 in assay [8] is 94.5 µM (active); in assay [10], 8.32 µM (active); in [14], 94.5 µM (active); in [15], 94.5 µM (active). The outcome in assay [2], in assay [9], in assay [11], in [13], in [16] and in [17] was inactive. Further, the outcome in [18], in [19] and in [20] was inactive.
